Records with an inconclusive call do not appear. A call without a number means that no potency is given here. Where a structure was tested more than once in an assay, its records may differ in their call. Activity calls are given as the source filed them. Calls follow the shape of the dose curve; as a rule, active = well fitted activation curve with a large enough effect in the signal ratio in the repeat runs (not every such curve was filed as active); inconclusive = weak or mixed curves; inactive = flat fitted curve, though single readings scatter; the % refers to the signal ratio.
assay: qHTS assay to identify small molecule agonists of H2AX (AID 1224845); settings: CHO-K1 phospho-H2AX Ser139 HTRF, 3 h; series mostly up to 154 µM
Source text: National Center for Advancing Translational Sciences [NCATS]
NIH Chemical Genomics Center [NCGC]
U.S. Environmental Protection Agency [EPA]
National Institutes of Environmental Health Sciences [NIEHS]
National Toxicology Program [NTP]
U.S. Food and Drug Administration [FDA]
HTRF phospho-H2AX (Ser139) assay (Cisbio Bioassays, US) enables the quantitative detection of the histone variant H2AX when phosphorylated on serine 139. When double-stranded DNA breaks, either by ionizing radiation or endogenous physiological processes, H2AX becomes phosphorylated at Ser139. This phospho-Ser139 serves as a sensitive biomarker for the detection of such breaks, localizing the site of DNA repair. So, HTRF phospho-H2AX Ser139 is a pertinent assay to study genome stability, the cell cycle, DNA repair, and it serves as a biomarker for cancer, and to understand aging. Wild type CHO-K1 cells were used to identify the inducers of Phospho-H2AX Ser 139 from the Tox21 10K compound collections.
Tox21 Assay Protocol Summary:
The CHO-K1 cells suspended in culture medium containing 10% FBS were dispensed at 1000 cells/ 3 ul/well in 1536-well white wall/solid bottom plates (Greiner Bio-One North America, NC) using a Multidrop Combi (Thermo Fisher Scientific Inc., Waltham, MA). After the assay plates were incubated at 37C overnight, 23 nl of compounds at 15 concentrations (from 5-48 columns) or positive control (from 1 to 4 columns) were transferred to the assay plates using a Pintool station (Wako, San Diego, CA) into each well resulting in a final DMSO concentration of 0.76%. After 3hr incubation at 37C, 1 uL/well Supplemented Lysis buffer (diluted 100 fold blocking reagent in lysis buffer) (HTRF Phospho-H2A.X (S139) Assay kit from Cisbio US Inc., Bedford, MA) was added using a Flying Reagent Dispenser (FRD) (Aurora Discovery, CA). After 10sec spin at 1000 rpm in a plate centrifuge, the assay plates were incubated at room temperature for 30 min. Then followed by the addition of 1 uL/well detection buffer (containing a mixture of two antibodies, one labeled with cryptate, Anti pH2AX (S139)-K and another labeled with d2, Anti H2AX-d2) using FRD. After incubation at room temperature for 24 hr, the time resolved fluorescence at excitation 320 nm and emissions at 665 nm and 620 nm was measured using an Envision plate reader (PerkinElmer, Waltham, MA).
Potency is read from the fitted curve at half-maximal effect.

Structure (SMILES) | Potency
CCOC(=O)C1OC1c1ccccc1 (stereo not given) | inactive
CC(C)(C)C1CCC(O)CC1 (stereo not given) | inactive
Oc1ccc2ccccc2c1N=Nc1ccccc1 | inactive
C=C(C#N)C(=O)OCC | inactive
O=C1O[C@H](CO)[C@@H](O)[C@H](O)[C@H]1O | inactive
NC(=O)/N=N/C(N)=O | inactive
CCCCCCCCCC(=O)O | inactive
CCCCC(CC)C(=O)OCCOCCOCCOC(=O)C(CC)CCCC (stereo not given) | inactive
O=C(Cl)c1c(Cl)c(Cl)c(C(=O)Cl)c(Cl)c1Cl | inactive
CCOC(=O)[C@H](CCc1ccccc1)N[C@@H](C)C(=O)N1Cc2ccccc2C[C@H]1C(=O)O | inactive
O=C1CCCCC1 | inactive
CCCCC(CC)COC(=O)CCCCCCCC(=O)OCC(CC)CCCC (stereo not given) | inactive
CC(C)Cc1ccccc1 | inactive
COCC(=O)O | inactive
Cc1ccc(C(=O)O)o1 | inactive
O=C(O)c1cc(-c2ccccc2)nc2ccccc12 | inactive
NCCNCCNCCNCCN | inactive
CC(C)n1c(/C=C/[C@@H](O)C[C@@H](O)CC(=O)O)c(-c2ccc(F)cc2)c2ccccc21 | inactive
COC(=O)c1ccc(C(=O)OC)cc1 | inactive
CCCCC(CC)COC(C)=O (stereo not given) | inactive

Structure (SMILES) | Potency
CC1Cc2ccccc2N1NC(=O)c1ccc(Cl)c(S(N)(=O)=O)c1 (stereo not given) | inactive
OC[C@@H](O)[C@@H](O)[C@H](O)[C@@H](O)CO | inactive
CC[Si](OC(C)=O)(OC(C)=O)OC(C)=O | inactive
CCc1ccccc1O | inactive
CCc1ccc(O)cc1 | inactive
Oc1ccc(OCc2ccccc2)cc1 | 22.1 µM (active) and inactive
CC1=C(/C=C/C(C)=C/C=C/C(C)=C/CO)C(C)(C)CCC1 | inactive
C=C(C)C(=O)OCC(CC)(COC(=O)C(=C)C)COC(=O)C(=C)C | inactive
O=S(=O)(Oc1ccc(Cl)cc1Cl)c1ccccc1 | inactive
CC(=O)CCc1ccccc1 | inactive
Cc1cc(=O)[nH]c(C(C)C)n1 | inactive
CC1CC(OC(=O)c2ccccc2O)CC(C)(C)C1 (stereo not given) | inactive
C=CC(=O)OCCCCCCCC(C)C | inactive
Nc1cc(-c2ccncc2)c[nH]c1=O | inactive
CC(=O)[C@@]1(O)CC[C@H]2[C@@H]3CCC4=CC(=O)CC[C@]4(C)[C@H]3CC[C@@]21C | inactive
O=C(O)c1ccc([N+](=O)[O-])cc1 | inactive
CCCCCCCCCCCCOCC1CO1 (stereo not given) | inactive
CCOC(=O)/C=C\C(=O)OCC | inactive
CCCCCCCCC | inactive
C[C@@H](O)[C@H]1C(=O)N2C(C(=O)O)=C(S[C@@H]3CN[C@H](C(=O)N(C)C)C3)[C@H](C)[C@H]12 | inactive
